KDM5B inhibitor = KDM5B demethylase inhibition. KDM5B demethylase, FDH-coupled NADH fluorescence (FDH is formaldehyde dehydrogenase). 220,000 compounds, 2.6% hits. Q9UGL1. AID 1347165. Potency, µM (highest dose often 57.7 µM), usual class: inhibitors; active means well fitted inhibition curve with a large enough effect; inconclusive means small, poorly fitted or top-dose-only effect; inactive means no such curve, though single readings can be large or run the other way; further: potency means the concentration at half of the fitted maximal effect; 0% is about no effect; nearly all actives have a fitted effect of over 70% in size
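Inhibition is measured as reduced NADH fluorescence generation from FDH coupling to formaldehyde release. Truncated KDM5BΔAP at 200 nM final acts on H3K4me3 peptide (12.5 µM in substrate mix) in pH 7.5 HEPES buffer with Tween-20, 30 min, room temperature.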
IP6K1 inh = blocks human inositol hexakisphosphate kinase 1. Q92551. IP6K1 kinase, ADP-Glo luminescence, 2 h; stronger effect = lower value. activity change, % (series mostly up to about 58 µM). 140,000 compounds, 0.81% hits. AID 1645851; in the data active means activity change below about -25%; further: on the % scale 0 is the no-effect control and ±100 the full control effect
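ADP-Glo luminescence measures ADP made by human IP6K1 during a 2 h RT reaction with ATP/IP6 (mix at 1.3 mM/130 uM); top library doses 57.5 and 19.1 uM final.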
An asterisk follows results filed as active. Sampled rows, rich in hits. Any-hit rate of the full collection: about 2.8%.

What do the screens show for `N#Cc1ccc(COc2ccc(I)cc2)cc1`?
KDM5B inhibitor: inactive

How did CS(=O)(=O)N1C[C@@H](Oc2ccccc2)C[C@H]1C(=O)N1CCOCC1 do in these assays?
KDM5B inhibitor: inactive; IP6K1 inh: 33

How did CN1CCCC1=NCCCn1cnc2c1c(=O)n(C)c(=O)n2C do in these assays?
KDM5B inhibitor: inactive

How did CC1(CNc2ccccc2)COc2ccc(C(=O)NC3CCC(O)CC3)cc2N1 (stereo not drawn) do in these assays?
KDM5B inhibitor: inconclusive; IP6K1 inh: 2

How did CCOCCCNC(=O)c1c(C)noc1-c1cc(OC)c(OC)c(OC)c1 do in these assays?
KDM5B inhibitor: 28µM*; IP6K1 inh: 18

Results for O=C(c1ccc(-c2ncc3cnc(-c4ccccc4)cn23)cc1)N1CCS(=O)(=O)CC1 ?
KDM5B inhibitor: 35µM*; IP6K1 inh: -11

What do the screens show for `CNC(=O)c1cc(C)nc2onc(C3CCN([S+](=O)([O-])c4ccccc4)CC3)c12`?
IP6K1 inh: 10

Results for Cc1ccc(-c2csc3ncnc(Sc4nnc(CN5CCCC5)o4)c23)cc1 ?
KDM5B inhibitor: inactive

What do the screens show for `O=C(Nc1nn(Cc2ccccc2)c2cccc(N3CCOCC3)c12)c1ccncc1`?
KDM5B inhibitor: inactive; IP6K1 inh: -4

How did CCCN1CCCCC12Cc1ccccc1CN(C(=O)C1CCCC1)C2 (stereo not drawn) do in these assays?
KDM5B inhibitor: 50µM*; IP6K1 inh: -6

How did CC1(COc2ccc3[nH]ccc3c2)COc2ccc(C(=O)NCc3cccs3)cc2N1 (stereo not drawn) do in these assays?
KDM5B inhibitor: 40µM*; IP6K1 inh: -11

Results for COc1ccc(-c2noc(CNC(=O)COc3cc(C)cc(C)c3C)n2)cc1 ?
KDM5B inhibitor: inactive

How did O=C(Cc1c[nH]c2ncc(-c3ccccc3)cc12)N1CC[S+](=O)([O-])CC1 do in these assays?
KDM5B inhibitor: 35µM*; IP6K1 inh: -13

What do the screens show for `COc1cccc(NC(=O)Cn2c(C)ccc(NC(=O)Nc3ccc(C)cc3)c2=O)c1`?
KDM5B inhibitor: 28µM*; IP6K1 inh: -6

How did COCC(=O)Nc1ccc(-c2noc([C@@H]3CCCN3Cc3ncc[nH]3)n2)cn1 do in these assays?
KDM5B inhibitor: 40µM*; IP6K1 inh: 6

What do the screens show for `CC(=O)NC1(C)CCN(Cc2cccc(-c3ccc4c(ccn4C)c3)c2)C1` (stereo not drawn)?
KDM5B inhibitor: inconclusive; IP6K1 inh: -12

Results for CCc1ccc(NC(=O)c2ccc(-c3ccccc3)s2)cc1 ?
KDM5B inhibitor: inconclusive; IP6K1 inh: 10

What do the screens show for `COc1ccc(-c2nc(C3CC(=O)N(c4ccc(C)cc4)C3)no2)c(OC)c1` (stereo not drawn)?
KDM5B inhibitor: 25µM*; IP6K1 inh: 0

Results for O=c1c2ccsc2ncn1Cc1coc(-c2cccc(F)c2)n1 ?
KDM5B inhibitor: inactive

What do the screens show for `CCCn1c(C)c(CC(=O)NCC2CCCOC2)c2c1CC(C)(C)CC2=O` (stereo not drawn)?
KDM5B inhibitor: inactive; IP6K1 inh: 1

How did CC(C)C[C@@H]1N[C@H](C(=O)N2CCOCC2)Cc2cn(CC3CC3)c3cccc1c23 do in these assays?
KDM5B inhibitor: 35µM*; IP6K1 inh: -7

How did CCn1nccc1C(=O)N1CCc2nc3cc(-c4ccccc4Cl)[nH]n3c(=O)c2C1 do in these assays?
KDM5B inhibitor: inconclusive; IP6K1 inh: 0

How did O=C(NCc1ccnc2[nH]ccc12)c1ccncc1 do in these assays?
KDM5B inhibitor: inactive; IP6K1 inh: 9

What do the screens show for `COc1ccc(S(N)(=O)=O)cc1C(=O)NCc1cccnc1-n1ccnc1`?
KDM5B inhibitor: inconclusive; IP6K1 inh: 13

Results for Cc1cccc(-n2nc(-c3c(C)nc4scc(CC(=O)N5CCCC5)n4c3=O)cc2C)c1 ?
KDM5B inhibitor: 28µM*; IP6K1 inh: 11

What do the screens show for `CCS(=O)(=O)N1CCC(Nc2cccnc2)C1` (stereo not drawn)?
KDM5B inhibitor: 22µM*; IP6K1 inh: 7

What do the screens show for `Cc1noc(C(C)N2CCN(C(=O)c3cccs3)CC2)n1` (stereo not drawn)?
KDM5B inhibitor: inactive

What do the screens show for `COCCN1CC(C(=O)N2CCC(O)(c3ccc(F)cc3)CC2)CCC1=O` (stereo not drawn)?
KDM5B inhibitor: inactive; IP6K1 inh: -5

Results for CC(C(=O)Nc1cnc2ccccc2c1)N1C(=O)c2ccccc2C1=O (stereo not drawn) ?
KDM5B inhibitor: inactive

Results for COC(=O)[C@@H]1Cc2ncn(Cc3ccc(Cl)cc3)c2CN1C(=O)c1cccs1 ?
KDM5B inhibitor: inconclusive; IP6K1 inh: 6

How did Cc1cccn2cc(C(=O)N3CCC4(CCCN(CC5CCC5)C4=O)C3)nc12 (stereo not drawn) do in these assays?
KDM5B inhibitor: inactive; IP6K1 inh: 7

How did Cc1cc2cc(-c3c(C)noc3C)nc(-c3ccsc3)c2o1 do in these assays?
KDM5B inhibitor: inconclusive; IP6K1 inh: -4

Results for CN(C)C[C@@H]1CN(c2ncccn2)C[C@H]1NC(=O)Cc1c[nH]c2ccccc12 ?
KDM5B inhibitor: inconclusive; IP6K1 inh: 18

How did Cc1ccsc1C(=O)NCC1Cn2cccc2C(=O)N1CC(C)C (stereo not drawn) do in these assays?
KDM5B inhibitor: inactive; IP6K1 inh: 5

How did Cn1cc(CNCC2(COc3cccnc3)C[C@@H](O)[C@@H](O)C2)c2ccccc21 (stereo partly drawn) do in these assays?
KDM5B inhibitor: inconclusive; IP6K1 inh: 7

How did COC(=O)[C@@H]1Cc2nc[nH]c2CN1Cc1ccc(C)cc1 do in these assays?
KDM5B inhibitor: inconclusive; IP6K1 inh: 2

How did O=C(CSc1ncnc2ccccc12)c1ccc2c(c1)OCCCO2 do in these assays?
KDM5B inhibitor: inactive

How did Cc1nnsc1C(=O)N1CCCC(c2ccccc2)(c2ccccc2)C1 do in these assays?
KDM5B inhibitor: inactive; IP6K1 inh: 42

What do the screens show for `Cc1cn2nc(C(=O)NCc3ccccc3)cc2c(N(C)Cc2ccccc2)n1`?
KDM5B inhibitor: 32µM*; IP6K1 inh: -5

Results for O=c1c2nc(-c3ccccc3)ccc2ncn1-c1ccc(F)cc1F ?
KDM5B inhibitor: inconclusive; IP6K1 inh: 2

How did CNC(=O)N1CCC(Oc2ncccc2C(=O)N(C)C)C1 (stereo not drawn) do in these assays?
KDM5B inhibitor: inactive; IP6K1 inh: 6

What do the screens show for `Cc1noc(-c2ccn3c(CNC(=O)Cc4ccccc4Cl)nnc3c2)n1`?
KDM5B inhibitor: 25µM*; IP6K1 inh: 10

Results for O=C(NCC(F)F)c1nc2sccn2c1Br ?
KDM5B inhibitor: inactive; IP6K1 inh: 5

What do the screens show for `CC(C(=O)N(C)C1(C#N)CCCCC1)n1cnc2c1c(=O)n(C)c(=O)n2C` (stereo not drawn)?
KDM5B inhibitor: inactive

Results for CCc1nn(-c2ccc(OC)cc2)c(Oc2ccccc2F)c1CCC(=O)N1CCSCC1 ?
KDM5B inhibitor: inactive; IP6K1 inh: -10

Results for CCOc1ccc(Sc2cc(C(=O)NCCc3ccccc3)c3ccccc3n2)cc1 ?
KDM5B inhibitor: inconclusive; IP6K1 inh: 12

What do the screens show for `COc1nccnc1NC1CCN(C(=O)c2ccc3nc[nH]c3c2)CC1`?
KDM5B inhibitor: 28µM*; IP6K1 inh: -5

How did Cc1c(C#N)oc2ccccc12 do in these assays?
KDM5B inhibitor: inactive

How did CN1CCC(CNC(=O)c2cc(-c3ccc(F)cc3)cc3ncn(C)c23)CC1=O (stereo not drawn) do in these assays?
KDM5B inhibitor: 32µM*; IP6K1 inh: -1
